Assay outcomes from PubChem BioAssay.
GPT2 inhibitor: GPT2 alanine aminotransferase inhibition; Q8TD30; Recombinant GPT2, coupled pyruvate oxidase/HRP Amplex Red fluorescence; Potency, µM (doses to about 57.7 µM), usual class: inhibitors; 0.25% of 100,000 active; AID 1671188; further: nearly all actives have a fitted effect of over 60% in size
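Fluorescence read-out: pyruvate from GPT2 turnover coupled to pyruvate oxidase, HRP and Amplex Red (0.2mM ThPP, 0.2U/mL PO and HRP, 50uM Amplex final). Substrates 250uM a-KG, 2mM L-alanine; enzyme 10ng/uL; 30 min RT.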
HEK cytotox: kills HEK 293 cells; HEK 293 viability, ATP luminescence (CellTiter-Glo), 48-72 h; 6.6% of 94,000 active; AID 1345083; Potency, µM (top dose mostly 115 µM), hits mostly inhibitors; further: nearly all actives have a fitted effect of over 60% in size
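250 HEK 293 cells/well; compound by pintool; incubated 48 or 72 hr at 37 degree Celsius; CellTiter-Glo added, 10 min RT, luminescence imaged.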
NIH3T3 tox: cytotoxic compounds in NIH 3T3 cells; NIH 3T3 viability, CellTiter-Glo ATP luminescence, 48-72 h; 4.3% of 94,000 active; Potency, µM (top dose mostly 96.7 µM), most hits filed as inhibitors; further: nearly all actives have a fitted effect of over 55% in size
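Viability of NIH 3T3 cells after 48 or 72 hr compound treatment at 37 °C was assessed by CellTiter-Glo, with luminescence imaged following a 10 min room-temperature step.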
Luciferase inh: Photinus pyralis luciferase inhibition | purified P. pyralis luciferase, luminescence, biochemical | Potency, µM (highest dose often 115 µM), usual class: inhibitors | 2.5% of 76,000 active | AID 1347043; further: nearly all actives have a fitted effect of over 65% in size
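Luminescence read by CCD imager after adding enzyme (10nM final) to wells holding compound, titrated in qHTS. Substrates 10uM each D-luciferin and ATP; buffer 50mM Tris acetate pH 7.5, 10mM Mg acetate, Tween-20, BSA.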
NPR1 antag: blocks ANP-stimulated signaling of human Npr1 receptor; P16066; 1.6% of 76,000 active; Potency, µM (titrated, usually from 46.3 µM), most hits filed as inhibitors; HEK293 hNpr1 GloSensor cGMP, ANP-stimulated luminescence; calls by dose curve; further: nearly all actives have a fitted effect of over 60% in size
Target sequence (P16066 whole entry, looked up): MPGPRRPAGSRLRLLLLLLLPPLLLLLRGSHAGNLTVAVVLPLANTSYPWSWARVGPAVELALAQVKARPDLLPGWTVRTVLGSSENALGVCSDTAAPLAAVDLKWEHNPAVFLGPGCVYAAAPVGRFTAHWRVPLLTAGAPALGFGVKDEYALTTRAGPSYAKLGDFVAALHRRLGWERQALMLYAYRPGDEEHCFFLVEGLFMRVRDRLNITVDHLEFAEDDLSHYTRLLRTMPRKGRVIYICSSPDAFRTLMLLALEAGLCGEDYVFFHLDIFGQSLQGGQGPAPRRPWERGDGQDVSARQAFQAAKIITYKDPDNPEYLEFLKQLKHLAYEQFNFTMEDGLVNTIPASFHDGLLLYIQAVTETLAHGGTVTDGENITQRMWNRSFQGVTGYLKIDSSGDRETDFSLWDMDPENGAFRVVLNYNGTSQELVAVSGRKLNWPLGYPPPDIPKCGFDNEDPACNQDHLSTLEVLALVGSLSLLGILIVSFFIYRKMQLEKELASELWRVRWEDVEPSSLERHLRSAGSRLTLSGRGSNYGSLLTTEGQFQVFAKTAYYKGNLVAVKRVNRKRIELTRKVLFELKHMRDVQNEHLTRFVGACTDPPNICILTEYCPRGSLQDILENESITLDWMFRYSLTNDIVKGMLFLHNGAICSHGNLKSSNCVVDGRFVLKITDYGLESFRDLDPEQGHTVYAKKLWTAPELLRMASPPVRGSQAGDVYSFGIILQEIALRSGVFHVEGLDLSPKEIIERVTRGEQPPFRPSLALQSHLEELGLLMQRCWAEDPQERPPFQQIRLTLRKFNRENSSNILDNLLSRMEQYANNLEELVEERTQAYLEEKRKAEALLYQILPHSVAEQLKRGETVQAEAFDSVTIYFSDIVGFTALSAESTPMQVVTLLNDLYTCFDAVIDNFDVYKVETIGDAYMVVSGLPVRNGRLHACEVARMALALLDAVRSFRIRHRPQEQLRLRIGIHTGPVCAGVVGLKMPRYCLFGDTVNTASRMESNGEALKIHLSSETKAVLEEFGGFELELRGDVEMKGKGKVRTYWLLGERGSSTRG
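HEK293 cells stably expressing human Npr1 and cGMP GloSensor pGS-40F, loaded 2 h with 2% GloSensor reagent, given compound 30 min at room temperature. Luminescence read before and 20 min after 0.1 nM hNppA.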
Of the large screens only hits and unclear results are named; the others gave an inactive call; ! = a repeat was not active. A selection: hits, their analogues and other compounds. The true share with any hit is near 10%. Unless noted, the call rests on the fitted dose curve; in most records, active means well fitted curve in the direction sought with a large enough effect; inconclusive means small, poorly fitted or top-dose-only effect, or another doubt; inactive means no such curve, though single readings can be large; an effect the other way counts as inactive or inconclusive.

O=C(NCc1ccccn1)c1csc(N2CCN(c3ccccc3)CC2)n1	HEK cytotox 40µM, NIH3T3 tox inconclusive
O=C1c2c(nc(COc3cccc(Cl)c3)n2Cc2ccccc2)NCCN1CCOc1ccccc1	HEK cytotox inconclusive, NIH3T3 tox 18µM
CCC(C)Cc1nccc(C2(c3ccccc3Cl)CCNCC2)n1 (configuration not stated)	HEK cytotox 25µM, NIH3T3 tox 28µM
O=C(c1cc(F)ccc1F)N1CCC(Cc2noc(C3CC3)n2)C1 (configuration not stated)	none (no result: Luciferase inh, NPR1 antag)
COc1ccc(-c2nc(C3CC3)nc3c2CCN(C(=O)c2ccccc2F)CC3)cc1	HEK cytotox inconclusive (no result: Luciferase inh, NPR1 antag)
O=c1cc(N2CCOCC2)oc2c(NC3CCOCC3)nccc12	GPT2 inhibitor inconclusive, NIH3T3 tox 32µM
Cc1nc(C)c(C(=O)N2CCCCCCNC(=O)[C@@H]3CCCC[C@@H]32)s1	none
COc1cccc(-c2nccc3c(=O)cc(N4CCOCC4)oc23)c1	HEK cytotox inconclusive, NIH3T3 tox 20µM
CC1(c2ccccc2)N(Cc2ccc(O)cc2)C(=O)OC12CCN(C(=O)c1cnccn1)CC2 (configuration not stated)	NIH3T3 tox 32µM
COc1ccccc1Nc1ccnc(N2CCN(C(=O)Cc3cccc(Cl)c3)CC2)n1	HEK cytotox 45µM, NIH3T3 tox inconclusive (no result: Luciferase inh, NPR1 antag)
OCC1(CN2CCCC2)CCN(Cc2cc(F)cc(F)c2)CC1	none
COc1cc(OCc2ccccc2)ccc1CN1CC[C@@]2(O)CCNC[C@H]2C1	HEK cytotox 22.4µM, NIH3T3 tox 20µM
COCC1(O)CCOC2(CCN(C(=O)c3cccnc3)CC2)C1 (configuration not stated)	none (no result: Luciferase inh, NPR1 antag)
CN1CC(=O)N(C2CCCC2)Cc2c1ncnc2N1CCC(N2CCOCC2)CC1	none (no result: Luciferase inh, NPR1 antag)
Cc1ccccc1C(=O)N1CCCCC12Cc1ccccc1NC2=O (configuration not stated)	HEK cytotox 112µM!, NIH3T3 tox inconclusive
CCCCCC(=O)N1CC(=O)N(Cc2c(OC)cccc2OC)CC(O)C1 (configuration not stated)	HEK cytotox inconclusive (no result: GPT2 inhibitor, Luciferase inh, NPR1 antag)
O=C(NCCc1ccc(Cl)cc1)c1ccc2nnc(-c3ccoc3)n2c1	HEK cytotox inconclusive, NIH3T3 tox inconclusive (no result: Luciferase inh, NPR1 antag)
Cn1nc(C2CC2)cc1NC(=O)C1CCCC1	none (no result: Luciferase inh, NPR1 antag)
CCC(CC)C(=O)NC[C@@H]1C=C(C)[C@H](Cc2nc3c(C)cccc3[nH]2)C[C@H]1C(C)C	HEK cytotox 44.7µM, NIH3T3 tox inconclusive
Cc1nn(-c2ccc(C(F)(F)F)cc2)c(C)c1[C@@H]1C=C[C@@H](NC(=O)CC(C)(C)CC(=O)O)C1	NIH3T3 tox inconclusive
O=C(N[C@H]1CCN2C(=O)c3ccc(Cl)cc3NC(=O)[C@H]12)c1cccs1	NIH3T3 tox 89µM
O=c1c(O)c(-c2ccc(O)c(O)c2)oc2cc(O)cc(O)c12	GPT2 inhibitor 13.7µM! (no result: HEK cytotox, NIH3T3 tox, Luciferase inh, NPR1 antag)
COc1ccccc1C(=O)N1CC(Oc2cccc(-c3nc(-c4ccccc4)no3)c2)C1	HEK cytotox 45µM, NIH3T3 tox 32µM, Luciferase inh 7.9µM
N#Cc1cccc(CN2CCCC(c3[nH]ccc3C(N)=O)C2)c1 (configuration not stated)	none
COc1cccc(-c2c(C(=O)NCC3CC3)nc3sccn23)c1	NIH3T3 tox inconclusive (no result: Luciferase inh, NPR1 antag)
Cc1cc(F)cc(CN2CCc3nc(C(=O)Nc4ccccc4)oc3CC2)c1	HEK cytotox inconclusive, NIH3T3 tox 25.1µM, Luciferase inh 22.4µM, NPR1 antag 12.6µM
CCc1ccc(NC(=O)c2ccc(Cn3ccn4nc5c(c4c3=O)CCCC5)cc2)cc1	HEK cytotox 20µM, NIH3T3 tox inconclusive, Luciferase inh inconclusive
CC(C)NC(=O)Cn1nc2c(cc1=O)CCCCC2	none
O=C(NCc1cccc(F)c1)C1CCCN(Cc2cccc(-c3ccc(F)cc3F)c2)C1 (configuration not stated)	HEK cytotox 44.7µM, NIH3T3 tox 35.5µM (no result: Luciferase inh, NPR1 antag)
CC1Oc2ccc(NC(=O)c3ccc(F)cc3F)cc2CN(C2CCCc3ccccc32)C1=O (configuration not stated)	HEK cytotox inconclusive
Fc1ccc(CN2CCC3(CC(c4cccc(C(F)(F)F)c4)=NO3)C2)cc1 (configuration not stated)	HEK cytotox inconclusive, NIH3T3 tox inconclusive (no result: Luciferase inh, NPR1 antag)
CC1=C[C@@H](CNS(=O)(=O)c2ccc(Cl)cc2)[C@H](C(C)C)C[C@H]1CC(=O)N1CCOCC1	GPT2 inhibitor inconclusive, HEK cytotox inconclusive, NIH3T3 tox 32µM, NPR1 antag inconclusive
COc1ccc(CNC(=O)C[C@@H]2CCNC[C@@H]2Cc2cc(-c3ccc(OC)cc3)on2)cc1	HEK cytotox 40µM, NIH3T3 tox inconclusive
COCCNC(=O)C(C)(C)Oc1nn(Cc2cccc(Cl)c2)c2ccccc12	GPT2 inhibitor inconclusive, HEK cytotox 79µM, NIH3T3 tox inconclusive
CCN1CCN(C(=O)c2cc(-c3cc(Cl)cc(Cl)c3)c3nncn3n2)CC1	NIH3T3 tox inconclusive (no result: Luciferase inh, NPR1 antag)
O=C(NCc1ccc(Cl)cc1)c1ccc2nnc(Cc3ccco3)n2c1	NIH3T3 tox inconclusive (no result: Luciferase inh, NPR1 antag)
CCCn1cc2c3c(cccc31)CN(C(=O)c1cccc(C#N)c1)CC2	HEK cytotox inconclusive, NIH3T3 tox inconclusive
O=C(NC1CCCCC1)C1CCCN1C(=O)c1cccc(-c2cccnc2)c1 (configuration not stated)	none (no result: GPT2 inhibitor, Luciferase inh, NPR1 antag)
CC1=C[C@@H](CNS(=O)(=O)c2ccccc2)[C@H](C(C)C)C[C@H]1CC(=O)NCCN(C)C	HEK cytotox inconclusive, NIH3T3 tox inconclusive
O=C(c1cccc(F)c1)N1CCN(c2nnc3ccc(Cl)cn23)CC1	none
CC(C)c1ccc(CN2CC(CNc3cccnc3)C3(C2)CN(c2ccccc2)C3)cc1 (configuration not stated)	HEK cytotox 50µM, NIH3T3 tox 35µM, NPR1 antag inconclusive
CN(C)C(=O)c1ccc2c(c1)NC(C)(COc1ccc3[nH]ccc3c1)CO2 (configuration not stated)	HEK cytotox inconclusive
O=C(CC(F)(F)F)N1CCC(N2C(=O)C3(CCCC3)C2c2ccccc2)CC1 (configuration not stated)	NIH3T3 tox inconclusive
COCC(=O)NC1CCC12CCN(S(=O)(=O)c1ccccc1)CC2 (configuration not stated)	none (no result: Luciferase inh, NPR1 antag)
Cn1nccc1C(=O)NC1CCCN(c2cc(-c3ccc(Cl)cc3)[nH]n2)C1 (configuration not stated)	HEK cytotox inconclusive, NIH3T3 tox inconclusive, Luciferase inh inconclusive
Cc1ccc(Nc2ccnc(N3CCC(N[S+](=O)([O-])c4ccc(C)cc4)CC3)n2)cc1	HEK cytotox inconclusive, NIH3T3 tox 32µM (no result: Luciferase inh, NPR1 antag)
